In the library only some 6.8% were active in any assay of this set; here they are far more common.
Spn PMK inh: S. pneumoniae PMK inhibition; actives 0.49% (n = 65,000); inhibition, % at 10 µM; AID 539; purified PMK, PK/LDH-coupled NADH absorbance 340 nm;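 active = top-ranked compounds by inhibition in the single 10 µM screen, taking a fixed number of the strongest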;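 also: 0% = full reaction with DMSO carrier and 100% = background rate without enzyme reaction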
DPM-DC inhibit: inhibitors of Streptococcus pneumoniae diphosphomevalonate decarboxylase; AID 556; calls only at 10 µM; purified DPM-DC, PK/LDH coupled NADH fluorescence; actives 0.49% (n = 65,000);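 active = the 320 compounds with the highest percent inhibition in the single-dose primary screen, excluding strongly autofluorescent ones, cut at about 32% in these data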;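 also: kinetic rate of NADH fluorescence loss reporting ADP formed by the decarboxylase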
MK inhibit: S. pneumoniae mevalonate kinase inhibition; inhibition, % at 10 µM; actives 0.48% (n = 65,000); purified MK, PK/LDH-coupled NADH absorbance 340 nm;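 active = ranked among the strongest by inhibition in the single 10 µM screen, a fixed top-ranked set picked for dose follow-up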
A340 absorber: absorbance at 340 nm; compound absorbance at 340 nm, fold over control; fold change at 10 µM; 65,000 tested, under 10 active; AID 708;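 active = at 10 µM dose, initial 340 nm absorbance at least 2 fold that of control wells; inactive = change under 2 fold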;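 also: initial absorbance extrapolated from kinetic A340 decline of NADH oxidation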
Fluor 339 460: intrinsic fluorescence of library compounds, ex339/em460 – biochemical, MLSMR library, data from DPM-DC assay, artefact control, profiling panel | compound autofluorescence, ex339/em460 nm, NADH buffer; hits give high values; 1 = no-compound wells, NADH background | fluorescence fold increase at 10 µM | actives 5.5% (n = 65,000);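 active = at 10 µM, mean starting fluorescence two-fold or more over control wells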;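 also: signal is the first read of a kinetic run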
NADH enzymes: blocks coupling enzymes of NAD/NADH assays; AID 774; actives 0.02% (n = 65,000); IC50, µM (highest dose often 10 µM), for inactives: top-dose inhibition; coupled PK/LDH NADH assays, four targets;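 active = single-dose screening hits from any of four coupled enzyme assays that gave an IC50 when retested across doses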;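 also: the DPM-DC format reads NADH fluorescence rather than 340 nm absorbance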
* hit, by the source's call.

Results for COc1ccc(-c2cc(C(F)(F)F)n3nc(C(=O)N4CCCCC4)cc3n2)cc1 ?
Spn PMK inh: 0.0; MK inhibit: 8.0; A340 absorber: 1.11; Fluor 339 460: 2.26*; NADH enzymes: 4.0%

How did CCOc1ccc2[nH]c(=O)c(CN(Cc3ccco3)C(=O)c3cccc(F)c3)cc2c1 do in these assays?
Spn PMK inh: 20.0; DPM-DC inhibit: inactive; MK inhibit: 12.0; A340 absorber: 1.01; Fluor 339 460: 2.85*; NADH enzymes: 15.0%

What do the screens show for `COC(=O)Cn1c(CCC(=O)O)ccc1-c1ccccc1`?
Spn PMK inh: 0.0; MK inhibit: 0.0; A340 absorber: 1.04; Fluor 339 460: 2.2*; NADH enzymes: 0.0%

What do the screens show for `Cc1cc(N2CCN(C)CC2)nc2ccc(NC(=O)c3ccc(Br)o3)cc12`?
Spn PMK inh: 0.0; DPM-DC inhibit: inactive; MK inhibit: 5.0; A340 absorber: 1.22; Fluor 339 460: 1.1; NADH enzymes: 2.0%

Results for O=C(NCc1ccco1)NC12CC3CC(CC(C3)C1)C2 ?
Spn PMK inh: 0.0; DPM-DC inhibit: inactive; MK inhibit: 7.0; A340 absorber: 1.03; Fluor 339 460: 1.06; NADH enzymes: 2.0%

Results for CCN(C(=O)c1c(-c2ccccc2)noc1C)c1ccccc1 ?
Spn PMK inh: 0.0; DPM-DC inhibit: inactive; MK inhibit: 8.0; A340 absorber: 1.01; Fluor 339 460: 1.07; NADH enzymes: 3.0%

What do the screens show for `O=c1[nH]c2c(cc1CNCCN1CCOCC1)c(-c1cccc(F)c1)nn2-c1ccccc1`?
Spn PMK inh: 12.0; DPM-DC inhibit: inactive; MK inhibit: 22.0; A340 absorber: 1.05; Fluor 339 460: 3.53*; NADH enzymes: 20.0%

Results for CCCC(C(=O)NCC1CCCO1)N(Cc1ccco1)C(=O)CNS(=O)(=O)c1ccccc1 (stereo not given) ?
Spn PMK inh: 17.0; DPM-DC inhibit: inactive; MK inhibit: 0.0; A340 absorber: 0.99; Fluor 339 460: 0.9; NADH enzymes: 9.0%

What do the screens show for `COC(=O)c1cc(OC)c(OC)c(OC)c1N`?
Spn PMK inh: 4.0; DPM-DC inhibit: inactive; MK inhibit: 11.0; A340 absorber: 1.06; Fluor 339 460: 2.3*; NADH enzymes: 7.0%

Results for COc1ccccc1NC(=O)c1cc(Sc2nncn2C)nc2ccccc12 ?
Spn PMK inh: 3.0; DPM-DC inhibit: inactive; MK inhibit: 0.0; A340 absorber: 1.05; Fluor 339 460: 1.09; NADH enzymes: 1.0%

What do the screens show for `CCC(=O)Nc1c(C#N)c2nc3ccccc3nc2n1-c1ccc(C)cc1`?
Spn PMK inh: 8.0; MK inhibit: 12.0; A340 absorber: 1.07; Fluor 339 460: 3.72*; NADH enzymes: 10.0%

Results for O=C1N(CC(=O)N2CCc3ccccc32)CCN1Cc1ccccc1Cl ?
Spn PMK inh: 6.0; DPM-DC inhibit: inactive; MK inhibit: 4.0; A340 absorber: 1.05; Fluor 339 460: 1.11; NADH enzymes: 3.0%

What do the screens show for `O=C(COc1ncnc2ccccc12)NCCC1=CCCCC1`?
Spn PMK inh: 0.0; DPM-DC inhibit: inactive; MK inhibit: 0.0; A340 absorber: 1.03; Fluor 339 460: 1.14; NADH enzymes: 0.0%

How did CC(C)c1nnc(NC(=O)c2cccs2)s1 do in these assays?
Spn PMK inh: 4.0; DPM-DC inhibit: inactive; MK inhibit: 6.0; A340 absorber: 1.11; Fluor 339 460: 1.03; NADH enzymes: 3.0%

How did Cc1oc(-c2nc3ccccc3n2C)cc1C(=O)c1ccccc1 do in these assays?
Spn PMK inh: 0.0; DPM-DC inhibit: inactive; MK inhibit: 21.0; A340 absorber: 1.11; Fluor 339 460: 1.1; NADH enzymes: 8.0%

What do the screens show for `COc1ccc(NC(=O)C2CCCN2c2ccc(OC)c(OC)c2)cc1OC` (stereo not given)?
Spn PMK inh: 0.0; DPM-DC inhibit: inactive; MK inhibit: 9.0; A340 absorber: 1.07; Fluor 339 460: 1.1; NADH enzymes: 3.0%

What do the screens show for `CCn1nc(NC(=O)c2ccccn2)c2cc3cccc(C)c3nc21`?
Spn PMK inh: 9.0; MK inhibit: 8.0; A340 absorber: 1.05; Fluor 339 460: 3.35*; NADH enzymes: 9.0%

What do the screens show for `CC1=CC(C#N)(C#N)C(C#N)(C#N)C(c2ccccc2)N1` (stereo not given)?
Spn PMK inh: 10.0; DPM-DC inhibit: inactive; MK inhibit: 11.0; A340 absorber: 1.02; Fluor 339 460: 3.1*; NADH enzymes: 16.0%

How did O=C(c1noc2c1CCCC2)N1CCCCC1 do in these assays?
Spn PMK inh: 8.0; DPM-DC inhibit: active; MK inhibit: 10.0; A340 absorber: 0.99; Fluor 339 460: 0.67; NADH enzymes: 19.0%

What do the screens show for `CCOC(=O)Cc1csc(NC(=O)c2ccc(Br)s2)n1`?
Spn PMK inh: 6.0; DPM-DC inhibit: inactive; MK inhibit: 8.0; A340 absorber: 1.08; Fluor 339 460: 1.08; NADH enzymes: 7.0%

How did CCCC(=O)Nc1cccc(NC(=O)CN2CCN(c3ccccc3OC)CC2)c1 do in these assays?
Spn PMK inh: 27.0*; DPM-DC inhibit: inactive; MK inhibit: 4.0; A340 absorber: 1; Fluor 339 460: 1.03; NADH enzymes: 3.0%

What do the screens show for `O=c1oc2ccc3ccccc3c2cc1-c1nnc(-c2ccccc2)o1`?
Spn PMK inh: 5.0; MK inhibit: 19.0; A340 absorber: 1.06; Fluor 339 460: 4.3*; NADH enzymes: 12.0%

What do the screens show for `O=C(CSc1nnc(-c2cccnc2)n1-c1ccccc1)Nc1ccccn1`?
Spn PMK inh: 10.0; DPM-DC inhibit: inactive; MK inhibit: 6.0; A340 absorber: 1.04; Fluor 339 460: 1.04; NADH enzymes: 5.0%

What do the screens show for `CC1(C2(O)CC(c3ccccc3)ON2)CCCCC1` (stereo not given)?
Spn PMK inh: 0.0; DPM-DC inhibit: inactive; MK inhibit: 5.0; A340 absorber: 1.02; Fluor 339 460: 1.04; NADH enzymes: 1.0%

Results for CCOC(=O)N1CCN(C(=O)c2cc(-c3ccc(OCC)cc3)nc3ccccc23)CC1 ?
Spn PMK inh: 11.0; MK inhibit: 0.0; A340 absorber: 1.07; Fluor 339 460: 5.22*; NADH enzymes: 6.0%

How did CCOc1c(C)cc(-c2ncccc2O)cc1C do in these assays?
Spn PMK inh: 2.0; DPM-DC inhibit: inactive; MK inhibit: 11.0; A340 absorber: 1.06; Fluor 339 460: 3.79*; NADH enzymes: 14.0%

How did O=C1CCC(C(=O)N(Cc2ccco2)C2(C(=O)NC3CCCC3)CCCCC2)N1 (stereo not given) do in these assays?
Spn PMK inh: 0.0; DPM-DC inhibit: active; MK inhibit: 0.0; A340 absorber: 1.02; Fluor 339 460: 1.07; NADH enzymes: 5.0%

Results for Cc1noc(C)c1CSc1nnc(-c2ccccc2F)n1CCc1ccccc1 ?
Spn PMK inh: 14.0; DPM-DC inhibit: inactive; MK inhibit: 3.0; A340 absorber: 0.99; Fluor 339 460: 1.03; NADH enzymes: 6.0%

How did CCOC(=O)N1CCC(NC(=O)Cc2ccc(-n3c(=O)[nH]c4ccccc4c3=O)cc2)CC1 do in these assays?
Spn PMK inh: 7.0; DPM-DC inhibit: inactive; MK inhibit: 4.0; A340 absorber: 1; Fluor 339 460: 1.08; NADH enzymes: 3.0%

Source: PubChem BioAssay (SRMLSC)
